# Sampled rows, rich in hits. Any-hit rate of the full collection: about 8.2%.
# MCF10A rereplic: inducers of DNA re-replication in MCF 10A breast cells; MCF 10A DNA re-replication, Hoechst nuclear intensity, 48 h; Potency, µM (top dose mostly 46.1 µM), without a hit: at the top dose activity, positive = re-replication, hits mostly activators; 2.9% of 350,000 active; also: % of control where 0% means no effect; nearly all actives have a fitted effect of over 50% in size
# KB-3-1 cytotox: kills parental KB-3-1 adenocarcinoma cells; Potency, µM (series often up to 46.1 µM), hits mostly cytotoxic; 1.4% of 400,000 active; KB-3-1 viability, CellTiter-Glo ATP luminescence, 72 h; also: % is scaled to controls: 0 for no effect and ±100 for the full control effect; nearly all actives have a fitted effect of over 60% in size
#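 Parental KB-3-1 adenocarcinoma cells in phenol-red-free DMEM with 10% FBS were pin-treated with compounds at several concentrations, incubated 72 h at 37 °C, and viability read by CellTiter-Glo luminescence; concentration-effect curves were fitted after normalization.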
# KB-V1 MDR tox: kills drug-selected multidrug resistant KB-V1 cells; KB-V1 MDR cells viability, CellTiter-Glo, 72 h; Potency, µM (series often up to 46.1 µM), hits mostly cytotoxic; 3.4% of 400,000 active; AID 1347076; also: % is scaled to controls: 0 for no effect and ±100 for the full control effect; nearly all actives have a fitted effect of over 60% in size
#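 Compound-treated KB-V1 multidrug-resistant cells, 72 h, 37 degrees C; viability by CellTiter-Glo. Fitted qHTS curves give the values.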
# ELG1 DNA repair: inhibitors of ELG1-dependent DNA repair in HEK293T cells; HEK293T ELG1-luciferase reporter, luminescence, 16 h; DNA damage induced by 5-fluorouridine; Potency, µM (titrated, usually from 46.1 µM), for inactives: top-dose activity change, negative = inhibition, hits mostly inhibitors; 2.3% of 330,000 active; AID 504467; also: % is scaled to controls: 0 for no effect and ±100 for the full control effect; nearly all actives have a fitted effect of over 55% in size
#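 DMSO vehicle served as the neutral condition. Each well held 2,000 cells given 5-fluorouridine plus compound; after 16 hr at 37 °C/5% CO2, ONE-Glo was added and luciferase measured 30 min later.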
# SW480 rereplic: DNA re-replication induction in SW480 cells; SW480 DNA re-replication, Hoechst DNA content imaging, 48 h; Potency, µM (doses to about 46.1 µM), without a hit: at the top dose re-replication activation, usual class: activators; AID 624297; 1.8% of 340,000 active; also: % of control where 0% means no effect; nearly all actives have a fitted effect of over 55% in size
#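 Hoechst fluorescence of nuclei (405 nm excitation, 500-530 nm emission) measured by plate-scanning imager after 48 hr compound exposure at 37 C; re-replication scored as increased number of nuclei with elevated intensity.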
# ELG1 FLuc counter: luciferase inhibition in cell-free luciferin readout for ELG1 hits | Potency, µM (titrated, usually from 46.1 µM), without a hit: at the top dose activity change, negative = inhibition, actives largely listed as inhibitors | AID 624247 | 3% of 350 active | shares compounds with ELG1 DNA repair | cell-free firefly luciferase luminescence counter-screen, ViewLux; also: % is scaled to controls: 0 for no effect and ±100 for the full control effect
# ELG1 Luc conf: human ELG1 repair inhibition, luciferase-tagged ELG1 confirmation. Potency, µM (series often up to 46.1 µM), for the others: top-dose activity change, negative = inhibition, actives largely listed as inhibitors. shares compounds with ELG1 DNA repair. 68% of 670 active. AID 624248. HEK293T ELG1-luciferase levels, luminescence; cells co-treated with 5-fluorouridine; also: % is scaled to controls: 0 for no effect and ±100 for the full control effect; nearly all actives have a fitted effect of over 55% in size
# Target sequence (Q96QE3 whole entry, looked up): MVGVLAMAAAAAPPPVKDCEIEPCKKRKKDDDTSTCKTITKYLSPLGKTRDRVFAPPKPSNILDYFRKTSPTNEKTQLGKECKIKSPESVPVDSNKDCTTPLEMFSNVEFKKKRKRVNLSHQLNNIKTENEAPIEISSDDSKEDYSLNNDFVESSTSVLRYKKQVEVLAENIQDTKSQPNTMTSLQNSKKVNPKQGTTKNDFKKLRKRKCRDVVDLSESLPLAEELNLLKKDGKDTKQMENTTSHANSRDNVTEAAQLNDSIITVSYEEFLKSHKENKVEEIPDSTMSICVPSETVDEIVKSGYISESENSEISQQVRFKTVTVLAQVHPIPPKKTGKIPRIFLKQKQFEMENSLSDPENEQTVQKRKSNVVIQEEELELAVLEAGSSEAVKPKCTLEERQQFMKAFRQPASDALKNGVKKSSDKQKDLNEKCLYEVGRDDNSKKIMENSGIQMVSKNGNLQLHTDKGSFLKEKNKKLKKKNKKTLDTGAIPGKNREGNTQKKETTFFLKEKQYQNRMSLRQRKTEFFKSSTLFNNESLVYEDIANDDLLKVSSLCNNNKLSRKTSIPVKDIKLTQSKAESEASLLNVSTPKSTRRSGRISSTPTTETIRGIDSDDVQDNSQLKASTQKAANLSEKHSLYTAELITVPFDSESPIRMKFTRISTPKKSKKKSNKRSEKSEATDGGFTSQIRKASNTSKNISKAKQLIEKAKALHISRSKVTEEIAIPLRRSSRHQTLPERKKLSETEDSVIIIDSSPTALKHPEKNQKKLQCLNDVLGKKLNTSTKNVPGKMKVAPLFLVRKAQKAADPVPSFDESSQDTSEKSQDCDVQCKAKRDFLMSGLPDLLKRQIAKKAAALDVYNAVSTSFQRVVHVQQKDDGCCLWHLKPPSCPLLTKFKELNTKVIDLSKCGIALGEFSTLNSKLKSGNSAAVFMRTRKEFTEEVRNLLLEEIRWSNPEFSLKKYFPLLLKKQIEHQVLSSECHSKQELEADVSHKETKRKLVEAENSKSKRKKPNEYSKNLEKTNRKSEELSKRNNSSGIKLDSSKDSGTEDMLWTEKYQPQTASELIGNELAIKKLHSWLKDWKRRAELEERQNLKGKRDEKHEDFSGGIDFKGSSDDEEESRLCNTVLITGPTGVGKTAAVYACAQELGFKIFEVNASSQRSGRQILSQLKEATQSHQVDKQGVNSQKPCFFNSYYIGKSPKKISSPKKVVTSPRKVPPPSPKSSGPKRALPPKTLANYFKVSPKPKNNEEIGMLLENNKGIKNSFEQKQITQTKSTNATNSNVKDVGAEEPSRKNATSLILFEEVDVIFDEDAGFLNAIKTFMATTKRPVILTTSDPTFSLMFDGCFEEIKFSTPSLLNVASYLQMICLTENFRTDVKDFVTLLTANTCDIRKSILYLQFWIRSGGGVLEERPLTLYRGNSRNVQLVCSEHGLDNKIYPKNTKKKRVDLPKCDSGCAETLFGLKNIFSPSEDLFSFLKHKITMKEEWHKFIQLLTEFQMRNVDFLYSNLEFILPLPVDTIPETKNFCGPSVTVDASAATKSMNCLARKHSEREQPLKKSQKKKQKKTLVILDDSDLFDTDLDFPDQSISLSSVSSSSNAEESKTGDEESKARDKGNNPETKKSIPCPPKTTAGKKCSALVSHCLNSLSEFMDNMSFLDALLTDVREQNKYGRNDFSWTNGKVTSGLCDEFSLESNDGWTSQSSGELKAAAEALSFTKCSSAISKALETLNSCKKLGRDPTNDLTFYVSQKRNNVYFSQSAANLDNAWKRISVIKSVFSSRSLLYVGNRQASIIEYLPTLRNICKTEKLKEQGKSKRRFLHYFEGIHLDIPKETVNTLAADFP
# ELG1-Luc MMS: inhibits ELG1-dependent repair under MMS stimulation in HEK293T cells | Potency, µM (titrated, usually from 46.1 µM), without a hit: at the top dose activity change, negative = inhibition, most hits filed as inhibitors | HEK293T luciferase-tagged ELG1 level, MMS stimulated | 53% of 670 active | shares compounds with ELG1 DNA repair; also: % is scaled to controls: 0 for no effect and ±100 for the full control effect; nearly all actives have a fitted effect of over 60% in size
# ELG1 5-FU: confirmation of ELG1 repair inhibitors: viability with 5FU; cell viability with 5-FU, ELG1-dependent repair; 670 tested, under 10 active; shares compounds with ELG1 DNA repair; Potency, µM (doses to about 46.1 µM), for the others: top-dose activity change, negative = viability loss, actives largely listed as cytotoxic; AID 624250;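 also: ELG1-luc HEK293T cells cotreated with 5-fluorouridine at 10 µM final; viability measured 16 h after compound addition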
# ELG1 MMS viab: confirmation of ELG1 repair inhibitors: viability with MMS; shares compounds with ELG1 DNA repair; Cell viability with MMS, ELG1-dependent DNA repair; Potency, µM (highest dose often 46.1 µM), for the others: at the highest dose activity change, negative = viability loss, hits mostly cytotoxic; 33% of 670 active; AID 624251;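 also: ELG1-luc HEK293T cells co-treated with 10 µM MMS; viability read 16 h after compound addition; % is scaled to controls: 0 for no effect and ±100 for the full control effect; nearly all actives have a fitted effect of over 60% in size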
# ELG1 unstim viab: affects unstimulated cell viability, ELG1 hit counter-screen | shares compounds with ELG1 DNA repair | cell viability counter-screen, unstimulated, luminescence | Potency, µM (highest dose often 45.9 µM), for inactives: at the highest dose activity change, negative = loss of viability, actives largely listed as cytotoxic | 8% of 900 active | AID 624252;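 also: compound exposure lasted 16 hours before reading; % is scaled to controls: 0 for no effect and ±100 for the full control effect; nearly all actives have a fitted effect of over 55% in size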
# FLuc enzyme: inhibits purified firefly luciferase, counter-screen for ELG1 hits | 10% of 350 active | Potency, µM (series often up to 57.5 µM), for inactives: top-dose activity, negative = inhibition, usual class: inhibitors | AID 624253 | purified firefly luciferase, luminescence counter-screen | shares compounds with ELG1 DNA repair; also: % is scaled to controls: 0 for no effect and ±100 for the full control effect
# * marks the source's active call; other numbers are inactive results; i = inactive; ? = inconclusive; nt = no result given; [ ] = remark or other dose. Calls follow the shape of the dose curve; as a rule, active = well fitted curve in the direction sought with a large enough effect; inconclusive = small, poorly fitted or top-dose-only effect, or another doubt; inactive = no such curve, though single readings can be large; an effect the other way counts as inactive or inconclusive. Potency is read from the fitted curve at half-maximal effect.
SMILES,MCF10A rereplic,KB-3-1 cytotox,KB-V1 MDR tox,ELG1 DNA repair,SW480 rereplic,ELG1 Luc conf,ELG1-Luc MMS,ELG1 5-FU,ELG1 MMS viab,ELG1 unstim viab,others
CC(=O)Nc1ccc(S(=O)(=O)Nc2nc3ccc(C)cc3s2)cc1,11.6%,i,i,6.1%,-1.2%,nt,nt,nt,nt,nt,
COCCCNc1nc2cc(OC)c(OC)cc2c2nc(-c3ccccc3)nn12,5.5%,i,?,4.11µM*,-2.9%,2.23µM*,?,?,-10.1%,?,
COc1cccc(NC(=O)Cn2c3ccccc3c3nc4n(c(=O)c32)CCCS4)c1,-0.2%,i,i,?,-17.3%,nt,nt,nt,nt,nt,
O=C(Nc1ccc(N2CCN(C(=O)c3ccco3)CC2)cc1)c1ccc([N+](=O)[O-])cc1Cl,2.3%,i,i,4.61µM*,?,6.28µM*,7.05µM*,?,?,?,
COc1ccc(-c2cnc(-c3cccnc3)o2)cc1,nt,nt,nt,nt,nt,nt,nt,nt,nt,2.8%,
Cc1ccc(C(=O)NN=CC(=O)c2ccccc2)c(C)c1,-0.9%,i,i,?,-4.0%,nt,nt,nt,nt,-18.7%,
CN(CCCC(=O)Nc1ccncc1)S(=O)(=O)c1ccc(Cl)cc1,16.0%,i,i,2.31µM*,-24.9%,-17.2%,7.92µM*,-6.7%,7.92µM*,?,ELG1 FLuc counter=17.8%;FLuc enzyme=-6.0%
CCN(CC)S(=O)(=O)c1ccc(C)c(NC(=O)/C=C/c2cccs2)c1,11.9%,i,8.2µM*,16.4µM*,6.5%,nt,nt,nt,nt,nt,
O=C(Nc1cccc(-c2cnc3ccccc3n2)c1)c1ccccc1,0.7%,i,i,10.7%,2.8%,nt,nt,nt,nt,nt,
COc1ccc2c(c1OC)C(=O)N1c3ccccc3C(=O)N(c3ccc(F)cc3)C21 (centres undefined),?,i,?,?,-0.4%,5µM*,7.92µM*,-2.0%,?,?,ELG1 FLuc counter=?;FLuc enzyme=-3.1%
O=C(COc1ccccc1Cl)Nc1ccc(-c2nc3ccccc3s2)cc1,nt,i,?,nt,nt,nt,nt,nt,nt,?,
Cc1occc1C(=O)N1CCC2(CCCN(Cc3ccc(F)c(F)c3)C2)C1 (centres undefined),?,i,?,17.6%,1.5%,nt,nt,nt,nt,nt,
CCc1nnc(SCC(=O)N(CC)c2ccccc2)c2cc3oc(C)cc3n12,nt,i,i,nt,nt,nt,nt,nt,nt,nt,
COc1ccc(/C=C/C(=O)c2ccccc2)cc1COc1ccc(F)cc1,?,i,?,-22.3%,?,nt,nt,nt,nt,nt,
CCN(CC)C(=O)c1sc2nc(N3CCOCC3)c3c(c2c1N)CCCC3,?,i,4.61µM*,6.51µM*,3.6%,11.2µM*,-13.8%,?,-8.0%,-22.5%,ELG1 FLuc counter=68.7%;FLuc enzyme=-8.7%
COc1ccc(CCNC(=O)Cc2ccsc2)cc1,-1.1%,i,i,0.0%,-5.4%,nt,nt,nt,nt,nt,
COc1cc2c(C#CCCO)c(-c3ccsc3)oc(=O)c2cc1OC,24.7%,i,i,?,-7.3%,6.29µM*,7.92µM*,-2.8%,-8.2%,?,ELG1 FLuc counter=5.0%;FLuc enzyme=0.8%
Cc1c(OCc2ccc([N+](=O)[O-])cc2)ccc2c3c(c(=O)oc12)CCC3,10.4%,i,i,?,-1.6%,nt,nt,nt,nt,0.5%,
Cc1ccc(CNC(=O)c2oc3ccc(S(=O)(=O)N4CCC5(CC4)OCCO5)cc3c2C)cc1,?,i,?,0.82µM*,11.3%,3.54µM*,14.1µM*,?,22.3µM*,?,ELG1 FLuc counter=?;FLuc enzyme=-0.6%
COc1cc2c(C(=O)Nc3ccccc3F)cn(C)c(=O)c2cc1OC,-3.1%,i,i,4.7%,-4.2%,17.7µM*,2.6%,?,?,-1.0%,ELG1 FLuc counter=5.8%;FLuc enzyme=4.0%
CCCCNC(=O)c1ccccc1SCc1c(C)noc1C,7.2%,i,i,-2.9%,-13.3%,nt,nt,nt,nt,nt,
NC(=O)c1ccc(N2CCN(S(=O)(=O)c3ccccc3)CC2)c([N+](=O)[O-])c1,35.0%,18.4µM*,9.2µM*,1.64µM*,-4.4%,?,0.705µM*,2.0%,0.791µM*,-16.9%,
COc1ccc(C2=Nn3c(nnc3-c3ccncc3)SC2)cc1,16.6%,i,i,2.31µM*,?,6.29µM*,?,-1.7%,-6.2%,-11.5%,ELG1 FLuc counter=-3.1%;FLuc enzyme=-9.6%
CN1CCN(c2nc(-c3ccncc3)nc3ccccc23)CC1,?,i,?,-15.9%,?,?,?,-15.7%,-5.3%,?,ELG1 FLuc counter=17.6%;FLuc enzyme=0.4%
CCCNC(=O)CSc1nc2ccccc2nc1Cc1ccc(Cl)cc1,nt,i,i,nt,nt,nt,nt,nt,nt,nt,
CC1CCN(C(=O)CN2C(=O)NC3(CCCCCC3)C2=O)CC1,-16.3%,nt,nt,27.3%,-2.3%,nt,nt,nt,nt,nt,
CCCNC(=O)C1(C)CCCN(C/C=C/c2ccccc2)C1 (centres undefined),nt,i,i,nt,nt,nt,nt,nt,nt,nt,
Cc1c(C(C)C)c(=O)n(-c2ccc(S(=O)(=O)NCc3ccccc3)cc2)n1C,25.6%,?,2.59µM*,1.46µM*,-8.1%,?,1.25µM*,-5.2%,1.25µM*,?,
